# Results published in PubChem BioAssay (NCATS).
# Several values for one entry are separate records, joined by “and”; a condition that tells them apart may be missing. Equal entries are not always repeated. Records with an inconclusive call do not appear. Entries that show only a call come without a potency. A structure can be active in one record and inactive in another. Activity calls are given as the source filed them. Unless noted, calls follow the shape of the dose curve; as a rule, active = well fitted curve in the direction sought with a large enough effect; inconclusive = small, poorly fitted or top-dose-only effect, or another doubt; inactive = no such curve, though single readings can be large; an effect the other way counts as inactive or inconclusive.
# Columns and labels:
# [1] = qHTS assay for small molecule agonists of retinoid X receptor alpha signaling (AID 588544; calls by dose curve); conditions: HEK293T RXRa-UAS-bla, beta-lactamase reporter, 18 h; 530 nm emission
# [2] = molecular target: Retinoic acid receptor RXR-alpha (Homo sapiens) (UniProt P19793); assay: as above; conditions: HEK293T RXRa-UAS-bla, beta-lactamase reporter, 18 h; series mostly up to 76.7 µM
# [3] = molecular target: Thyroid hormone receptor beta (Homo sapiens) (UniProt P10828); assay: qHTS assay for small molecule agonists of thyroid hormone receptor beta signaling (AID 588545; calls by dose curve); conditions: TR-UAS-bla GripTite HEK 293, beta-lactamase ratio, agonist mode, 18 h, percent of T3 response, DMSO as zero; series mostly up to 76.7 µM
# In short: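 Compounds were tested as agonists in TR-UAS-bla-GripTite HEK 293 cells. After 18 hrs at 37 C, CCF4 substrate was added and fluorescence read after 2 hrs at room temperature.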
# [4] = qHTS assay for small molecule antagonists of retinoid X receptor alpha signaling (AID 588546); conditions: HEK293T RXRa-UAS-bla, beta-lactamase ratio, antagonist mode; measured here: W530 green channel, cytotoxicity proxy;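 also: cells stimulated with 9-cis-retinoic acid as agonist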
# In short: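 Beta-lactamase reporter inhibition, read as CCF4 fluorescence ratio (ex 405, em 460/530 nm) after 2 h at RT. HEK293T UAS-bla cells, 2500/well, were stimulated with 9-cis-RA at 500 or 100 nM final alongside test compound for 18 h at 37 C.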
# [5] = molecular target: Thyroid hormone receptor beta (Homo sapiens) (UniProt P10828); assay: qHTS assay for small molecule antagonists of thyroid hormone receptor beta signaling (AID 588547; active = well fitted inhibition curve with a large enough effect in the signal ratio, with a control signal flat, not every such curve was filed as active; the % refers to the signal ratio;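 also: cells stimulated with 0.4 nM T3 agonist during compound exposure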); conditions: TR-UAS-bla HEK293, beta-lactamase ratio, antagonist mode, 18 h
# In short: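 TR-UAS-bla GripTite HEK293 cells in 2% charcoal/dextran FBS medium; compounds 0.59 nM to 92 uM with T3 at 0.4nM final, 18 h at 37 C. Beta-lactamase read by CCF4 fluorescence (460/530 nm); Hill fits gave IC50 and efficacy.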
# [6] = molecular target: Voltage-gated inwardly rectifying potassium channel KCNH2 (Homo sapiens) (UniProt Q12809); assay: qHTS Assay for Small Molecule Inhibitors of the Human hERG Channel Activity (AID 588834); conditions: U2OS BacMam hERG, FluxOR thallium flux fluorescence; series mostly up to 46.1 µM;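 also: lower thallium flux fluorescence means stronger hERG block; nearly all actives have a fitted effect of over 50% in size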; also: potency is read from the fitted curve at half-maximal effect
# In short: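 hERG-BacMam U2OS, 2000 cells/well; 0.7X FluxOR loading 1 hr RT dark; cpd ~10 min 37 °C; stim buffer; FDSS fluorescence 2 min @ 1 s; AC50 Hill fit.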
# [7] = molecular target: Luciferin 4-monooxygenase (Photinus pyralis) (UniProt P08659); assay: Biochemical firefly luciferase enzyme assay for NPC (AID 624030);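 also: purified P. pyralis luciferase at 10 nM with luciferin and ATP substrate; nearly all actives have a fitted effect of over 70% in size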; conditions: purified P. pyralis luciferase, luminescence, 5 min; series mostly up to 58.6 µM
# In short: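 Purified P. pyralis luciferase at 10 nM in 50 mM Tris Acetate (final), luminescence read within 5 minutes of enzyme addition to compounds. Activity normalised to PTC124 versus DMSO; concentration-response curves classed by r2, magnitude and activity.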
# [8] = S16 Schwann cell viability assay (CellTiter-Glo assay) (AID 624031); conditions: S16 rat Schwann cells viability, 24 h; series mostly up to 57.5 µM; also: nearly all actives have a fitted effect of over 70% in size; also: potency is read from the fitted curve at half-maximal effect
# In short: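 Concentration-effect curves come from CellTiter-Glo luminescence of S16 rat Schwann cells after 24 h compound exposure. Each reading was normalized to DMSO wells (0%) and wells without cells, and curves were ranked by r2 and response magnitude.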
# [9] = S16 Schwann cell PMP22 intronic element beta-lactamase assay (AID 624044; calls by dose curve; also: nearly all actives have a fitted effect of over 15% in size; also: potency is read from the fitted curve at half-maximal effect); conditions: S16 rat Schwann cells, PMP22 element beta-lactamase FRET, 24 h; series mostly up to 38.3 µM
# In short: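 Rat S16 Schwann cells with beta-Lac driven by a PMP22 intronic element, compound-treated 24 h at 37 °C. LiveBLAzer FRET B/G read: 460 nm normalized to potassium clavulanate vs DMSO; 535 nm FRET as viability; concentration-effect curves classified.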
# [10] = S16 Schwann cell PMP22 intronic element firefly luciferase assay (AID 624032); conditions: S16 rat Schwann cells, PMP22 element FLuc, 24 h; series mostly up to 57.5 µM; also: nearly all actives have a fitted effect of over 30% in size; also: potency is read from the fitted curve at half-maximal effect
# In short: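 Rat S16 Schwann cells stably carrying firefly luciferase driven by a PMP22 intronic element, in 10% FBS, treated 24 h at 37 C. ONE-Glo luminescence normalized to PTC124 control and DMSO (0%); curves classed by r2, magnitude and activity.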
# Luciferin 4-monooxygenase (Photinus pyralis), sequence (P08659 whole entry, looked up): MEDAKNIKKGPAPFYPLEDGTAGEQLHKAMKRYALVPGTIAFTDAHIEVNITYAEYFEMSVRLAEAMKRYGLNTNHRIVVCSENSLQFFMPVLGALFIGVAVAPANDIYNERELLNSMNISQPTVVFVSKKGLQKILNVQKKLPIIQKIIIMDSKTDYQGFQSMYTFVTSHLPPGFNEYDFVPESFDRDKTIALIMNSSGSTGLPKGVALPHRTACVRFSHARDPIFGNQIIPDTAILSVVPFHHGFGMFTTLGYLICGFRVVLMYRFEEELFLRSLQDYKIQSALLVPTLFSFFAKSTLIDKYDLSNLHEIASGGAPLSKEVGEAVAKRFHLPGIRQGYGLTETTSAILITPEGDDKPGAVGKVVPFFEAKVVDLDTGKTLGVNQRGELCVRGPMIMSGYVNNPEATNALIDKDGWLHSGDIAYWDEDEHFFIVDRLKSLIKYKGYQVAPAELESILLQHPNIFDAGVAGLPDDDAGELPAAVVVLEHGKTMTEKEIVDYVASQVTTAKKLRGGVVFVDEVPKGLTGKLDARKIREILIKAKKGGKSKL
# Retinoic acid receptor RXR-alpha (Homo sapiens), sequence (P19793 whole entry, looked up): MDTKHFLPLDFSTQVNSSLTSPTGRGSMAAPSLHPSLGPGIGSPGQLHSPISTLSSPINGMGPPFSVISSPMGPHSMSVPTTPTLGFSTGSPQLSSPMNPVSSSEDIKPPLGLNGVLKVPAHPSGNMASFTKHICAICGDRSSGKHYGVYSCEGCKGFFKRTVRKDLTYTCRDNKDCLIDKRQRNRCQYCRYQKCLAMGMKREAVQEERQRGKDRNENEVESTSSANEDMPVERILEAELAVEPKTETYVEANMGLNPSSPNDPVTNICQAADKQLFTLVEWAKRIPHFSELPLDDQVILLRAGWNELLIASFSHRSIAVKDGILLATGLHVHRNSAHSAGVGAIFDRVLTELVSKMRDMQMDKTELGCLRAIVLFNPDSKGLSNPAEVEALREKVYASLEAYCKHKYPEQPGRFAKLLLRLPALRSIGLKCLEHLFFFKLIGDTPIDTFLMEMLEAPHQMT
# Voltage-gated inwardly rectifying potassium channel KCNH2 (Homo sapiens), sequence (Q12809 whole entry, looked up): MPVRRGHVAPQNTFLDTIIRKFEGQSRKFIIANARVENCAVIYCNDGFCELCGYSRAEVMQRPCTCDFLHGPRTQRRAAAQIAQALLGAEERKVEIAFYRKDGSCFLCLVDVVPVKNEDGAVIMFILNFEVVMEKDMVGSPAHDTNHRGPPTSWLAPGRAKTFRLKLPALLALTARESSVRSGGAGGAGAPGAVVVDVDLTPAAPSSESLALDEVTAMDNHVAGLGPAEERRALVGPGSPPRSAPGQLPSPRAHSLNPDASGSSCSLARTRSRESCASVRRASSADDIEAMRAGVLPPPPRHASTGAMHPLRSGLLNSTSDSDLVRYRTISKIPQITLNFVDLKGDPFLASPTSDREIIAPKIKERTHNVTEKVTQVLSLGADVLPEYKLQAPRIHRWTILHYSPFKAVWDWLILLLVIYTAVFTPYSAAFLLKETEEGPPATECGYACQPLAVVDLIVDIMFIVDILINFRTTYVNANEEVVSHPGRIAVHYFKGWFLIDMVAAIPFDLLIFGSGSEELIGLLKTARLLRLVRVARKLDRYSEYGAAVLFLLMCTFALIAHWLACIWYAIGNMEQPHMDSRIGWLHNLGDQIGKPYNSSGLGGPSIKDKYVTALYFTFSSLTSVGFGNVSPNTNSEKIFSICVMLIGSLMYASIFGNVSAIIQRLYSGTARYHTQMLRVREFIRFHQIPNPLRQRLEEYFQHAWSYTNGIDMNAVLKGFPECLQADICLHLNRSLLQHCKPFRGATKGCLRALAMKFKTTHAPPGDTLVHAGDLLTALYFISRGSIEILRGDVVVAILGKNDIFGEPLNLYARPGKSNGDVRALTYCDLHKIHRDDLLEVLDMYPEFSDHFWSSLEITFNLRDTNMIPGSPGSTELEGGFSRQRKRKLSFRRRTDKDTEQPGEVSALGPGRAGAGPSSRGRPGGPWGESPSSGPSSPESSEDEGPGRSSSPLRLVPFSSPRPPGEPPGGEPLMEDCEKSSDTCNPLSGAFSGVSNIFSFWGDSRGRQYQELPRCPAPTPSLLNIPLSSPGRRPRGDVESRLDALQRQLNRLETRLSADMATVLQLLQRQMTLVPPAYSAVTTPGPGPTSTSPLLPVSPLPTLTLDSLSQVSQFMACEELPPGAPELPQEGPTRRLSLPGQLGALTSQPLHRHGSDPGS
# Thyroid hormone receptor beta (Homo sapiens), sequence (P10828 whole entry, looked up): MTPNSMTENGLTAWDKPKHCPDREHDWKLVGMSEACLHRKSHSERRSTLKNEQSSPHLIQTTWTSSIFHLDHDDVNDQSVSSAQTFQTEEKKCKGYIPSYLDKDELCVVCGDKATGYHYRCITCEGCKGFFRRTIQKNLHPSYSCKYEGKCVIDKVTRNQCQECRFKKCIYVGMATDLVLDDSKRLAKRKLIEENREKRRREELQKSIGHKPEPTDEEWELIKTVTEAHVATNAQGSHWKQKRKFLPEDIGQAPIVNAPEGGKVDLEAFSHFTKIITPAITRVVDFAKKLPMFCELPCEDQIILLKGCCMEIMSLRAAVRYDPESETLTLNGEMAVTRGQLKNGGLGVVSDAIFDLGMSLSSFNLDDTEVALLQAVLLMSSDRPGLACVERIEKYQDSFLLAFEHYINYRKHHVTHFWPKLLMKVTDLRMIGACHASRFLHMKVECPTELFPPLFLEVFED
smiles,measurement,setting,value
COP(=O)(OC)OC=C(Cl)Cl,max response,[1],-12.2% and -24.6% and -4.24%
same,outcome,[2],inactive
same,outcome,[3],inactive
same,max response,[4],-12% and -6.53% and -17.3%
same,activity change % (negative = inhibition),[5],-21% (inactive) and -1.19% (inactive) and -2.09% (inactive)
same,Potency,[6],inactive
same,Potency,[7],inactive
same,Potency,[8],inactive
same,Potency,[9],15800 nM (active)
Oc1c(Br)cc(Br)cc1Br,max response,[1],-20.6%
same,outcome,[2],inactive
same,outcome,[3],inactive
same,max response,[4],9.85% and -7.56%
same,activity change % (negative = inhibition),[5],15.6% (inactive)
same,Potency,[6],inactive
same,Potency,[7],inactive
same,Potency,[8],inactive
COP(=O)(OC)C(O)C(Cl)(Cl)Cl (stereo not drawn),outcome,[3],inactive
same,Potency,[6],inactive
same,Potency,[7],inactive
same,Potency,[8],inactive
same,Potency,[10],inactive
same,Potency,[9],inactive
Clc1ccc(C(OCCN2CCCCC2)c2ccccc2)cc1 (stereo not drawn),Potency,[6],891 nM (active)
NC(N)=N/N=C/c1c(Cl)cccc1Cl,Potency,[6],inactive
CC(N)C(=O)OC(C)(C)Cc1ccc(Cl)cc1 (stereo not drawn),Potency,[6],inactive
C[C@@H]1C[C@@H]([C@H](O)CC2CC(=O)NC(=O)C2)C(=O)[C@@H](C)C1,max response,[1],-10.1%
same,outcome,[2],inactive
same,outcome,[3],inactive
same,activity change % (negative = inhibition),[5],-37.8% (inactive)
same,Potency,[6],inactive
Cc1ccc(N=CN(C)C=Nc2ccc(C)cc2C)c(C)c1,max response,[4],-10.6%
same,Potency,[7],inactive
same,Potency,[8],inactive
same,Potency,[9],inactive
C[N+]1(C)[C@@H]2CC[C@H]1CC(OC(=O)C(CO)c1ccccc1)C2 (stereo partly drawn),Potency,[6],inactive
CCNc1nc(Cl)nc(NCC)n1,max response,[1],-18.2%
same,outcome,[2],inactive
same,outcome,[3],inactive
same,max response,[4],-7.93%
same,activity change % (negative = inhibition),[5],3.97% (inactive)
same,Potency,[6],inactive
same,Potency,[7],inactive
same,Potency,[8],inactive
C#C[C@]1(O)C=C[C@H]2[C@@H]3CCC4=CC(=O)CC[C@@H]4[C@H]3CC[C@@]21CC,Potency,[6],inactive
COCC(=O)N(c1c(C)cccc1C)C(C)C(=O)OC (stereo not drawn),max response,[1],3.24%
same,outcome,[2],inactive
same,max response,[4],1.9%
same,Potency,[6],inactive
same,Potency,[7],inactive
same,Potency,[8],inactive
same,Potency,[10],inactive
O=c1n(Cl)c(=O)n(Cl)c(=O)n1Cl,max response,[1],-19.7%
same,outcome,[2],inactive
same,outcome,[3],inactive
same,max response,[4],-7.37%
same,activity change % (negative = inhibition),[5],4.09% (inactive)
same,Potency,[6],inactive
same,Potency,[7],inactive
same,Potency,[8],inactive
CCC1(c2cccc(O)c2)CCCCN(C)C1 (stereo not drawn),Potency,[6],inactive
CN(C)C(=O)Oc1cc(OC(=O)N(C)C)cc(C(O)CNC(C)(C)C)c1 (stereo not drawn),Potency,[6],inactive
CN(C)C(=S)SSC(=S)N(C)C,outcome,[3],inactive
same,max response,[4],18.1%
same,Potency,[6],inactive and 44.7 µM (active)
same,Potency,[8],2560 nM (active)
same,Potency,[10],1440 nM (active)
c1cc(CN2CCCCC2)cc(OCCCNc2nc3ccccc3s2)c1,Potency,[6],12600 nM (active)
CCC(=O)O[C@H]1CC[C@H]2[C@@H]3CCC4=CC(=O)CC[C@]4(C)[C@H]3CC[C@]12C,outcome,[3],inactive
same,max response,[4],1.48%
same,activity change % (negative = inhibition),[5],4.79% (inactive)
same,Potency,[6],inactive
same,Potency,[7],inactive
same,Potency,[8],inactive
O=C(Nc1ccc(Cl)cc1)Nc1ccc(Cl)c(Cl)c1,max response,[4],-4.96%
CC[n+]1c(-c2ccccc2)c2cc(N)ccc2c2ccc(N)cc21,max response,[4],-17.9%
same,Potency,[6],inactive
same,Potency,[7],inactive
same,Potency,[8],inactive
same,Potency,[10],inactive
CC(C)=C[C@@H]1[C@@H](C(=O)OCc2coc(Cc3ccccc3)c2)C1(C)C,Potency,[6],inactive
CCOP(=S)(OCC)O/N=C(\C#N)c1ccccc1,outcome,[3],inactive
same,activity change % (negative = inhibition),[5],19.6% (inactive)
same,Potency,[7],inactive
C[C@@H]1CC[C@H]2[C@@H](C)C(=O)O[C@@H]3O[C@@]4(C)CC[C@@H]1[C@]32OO4,Potency,[6],inactive
CCCC(C)C1(CC)C(=O)N=C(S)NC1=O (stereo not drawn),Potency,[6],inactive
CCOC(=O)NC(O)C(Cl)(Cl)Cl (stereo not drawn),Potency,[6],inactive
same,Potency,[7],inactive
same,Potency,[8],inactive
same,Potency,[10],inactive
C=CCN1CC[C@]23CCCC[C@H]2[C@H]1Cc1ccc(O)cc13,Potency,[6],inactive
O=C(CCCN1CCC(n2c(=O)[nH]c3ccccc32)CC1)c1ccc(F)cc1,Potency,[6],355 nM (active)
same,Potency,[7],inactive
same,Potency,[8],inactive
same,Potency,[10],inactive
c1ccc2nc(N3CCNCC3)ccc2c1,Potency,[6],inactive
same,Potency,[7],inactive
same,Potency,[8],inactive
same,Potency,[10],inactive
NC(=O)CN1CCCC1=O,Potency,[6],inactive
same,Potency,[7],inactive
same,Potency,[8],inactive
same,Potency,[10],inactive
O=C1NCN(c2ccccc2)C12CCN(CCCOc1ccc(F)cc1)CC2,Potency,[6],355 nM (active)
same,Potency,[7],inactive
same,Potency,[8],inactive
ClC1=C(Cl)C2(Cl)C(CBr)CC1(Cl)C2(Cl)Cl (stereo not drawn),Potency,[6],22400 nM (active)
same,Potency,[7],inactive
same,Potency,[8],inactive
c1cc2c(c(N3CCNCC3)c1)OCCO2,Potency,[6],inactive
same,Potency,[7],inactive
same,Potency,[8],inactive
same,Potency,[10],inactive
